# Assay results as given in PubChem BioAssay.
# Target: Tumor necrosis factor receptor superfamily member 10B (Homo sapiens) (UniProt O14763)
# Test: viability loss of caspase-8 NB7 cells with TRAIL – with/without TRAIL, luminescence panel, confirmation (AID 651596)
# Settings: NB7 neuroblastoma + caspase-8, TRAIL sensitization, NB7 Caspase-8, with TRAIL, mean of runs, at 10 µM, stronger effect = higher value
# Sequence of Tumor necrosis factor receptor superfamily member 10B (Homo sapiens) (O14763 whole entry, looked up): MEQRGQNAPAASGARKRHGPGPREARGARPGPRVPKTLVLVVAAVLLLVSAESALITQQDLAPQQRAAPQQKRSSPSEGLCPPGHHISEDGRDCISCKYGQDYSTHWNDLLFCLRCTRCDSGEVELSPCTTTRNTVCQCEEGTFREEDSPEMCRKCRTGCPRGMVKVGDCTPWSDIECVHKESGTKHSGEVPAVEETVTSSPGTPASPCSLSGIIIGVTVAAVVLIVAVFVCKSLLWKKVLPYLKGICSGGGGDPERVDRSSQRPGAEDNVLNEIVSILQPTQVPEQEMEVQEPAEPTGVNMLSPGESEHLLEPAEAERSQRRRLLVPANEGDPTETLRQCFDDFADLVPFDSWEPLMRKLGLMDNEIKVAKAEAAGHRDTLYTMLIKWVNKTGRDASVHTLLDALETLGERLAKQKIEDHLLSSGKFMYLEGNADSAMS
row,SMILES,activity
1,Cn1c(=N)n(CC(=O)c2ccc(F)cc2)c2ccccc21,75.8%
2,FC(F)(F)c1cccc(Sc2nc(-c3ccccc3)nnc2C(F)(F)F)c1,42.5%
3,Cc1cc(NC2CCCC2)n2ncc(-c3ccccc3)c2n1,69.1%
4,CCOC(=O)c1cc([N+](=O)[O-])cc([N+](=O)[O-])c1Sc1ncnc2nc[nH]c12,51.5%
5,COC(=O)c1cccc(NC(=O)c2cc3ccccc3o2)c1,57.4%
6,Cc1cc(NC(=O)c2ccc(C(C)(C)C)cc2)no1,77.8%
7,CCn1nc(C(=O)NCCc2ccc(S(N)(=O)=O)cc2)c2ccccc2c1=O,16%
8,O=C(Nc1ccc(NC(=O)C2CC2)cn1)c1ccccc1,51.1%
9,CC(C)(C)C(=O)N1CCc2cc(-c3csc(N)n3)ccc21,91.8%
10,O=C(Nc1ccc(O)cc1)c1ccc2c(c1)C(=O)N(Cc1ccccc1)C2=O,60.9%
11,O=C(N/N=C/c1ccccc1)c1ccc2c(c1)OCO2,61.2%
12,C(=N\Nc1nc2ccccc2[nH]1)/c1ccc2ncccc2c1,81%
13,CCOC(=O)/C(=C/c1ccc(OC(F)F)cc1)C1=Nn2c(nnc2-c2ccc(Cl)cc2)SC1,98.8%
14,COc1cc2c(cc1NC(=O)c1cccc([N+](=O)[O-])c1)oc1ccccc12,-1.55%
15,CC(/C=N/NC(=O)c1ccco1)=C\c1ccccc1,73.5%
16,C/C(Cn1nnc([N+](=O)[O-])n1)=N\NC(=O)c1ccc(O)cc1,50.4%
17,c1cc(-c2cc3cc(N4CCOCC4)ccc3o2)cs1,77.3%
18,CCC(=O)c1ccc(OCC(=O)OCC(=O)N2CCCc3ccccc32)cc1,-9.15%
19,COC(=O)c1ccc2c(c1)C(C)(C)C(/C=C/c1ccc(OC)c(OC)c1OC)=[N+]2C,73.8%
20,N/C(CCS(=O)(=O)c1ccc(Cl)cc1)=N\OC(=O)c1ccc(Cl)cc1,98.2%

row,SMILES,activity
1,Cc1ccc(-n2[nH]c(C)c(C=Nc3ccc4[nH]c(=O)[nH]c4c3)c2=O)cc1C,51.4%
2,NC1=NC[C@H](CC2CCCCC2)N1CCc1cc(C(F)(F)F)cc(C(F)(F)F)c1,40.9%
3,COc1ccc(Oc2c(Cl)cnn(-c3ccc(C)cc3)c2=O)cc1,96.9%
4,CC(=O)n1cc(N(C(=O)CCl)c2ccc(Cl)cc2)c2ccccc21,98.5%
5,Cc1ccc(NC(=O)CSc2nn(-c3ccccc3)c(=S)s2)cc1S(=O)(=O)N(C)C,22.1%
6,Cc1nc(-c2ccc(NC(=O)c3ccccc3)cc2)cs1,80.8%
7,Cc1ccc(-c2nnc(Nc3ccccc3)o2)cc1,59.7%
8,CCN(CC)CCn1c2c(c(SCC(=O)Nc3nc4ccc(C)cc4s3)nc1=O)CCC2,28%
9,Cc1ccc(-c2nc(-c3ccccn3)no2)cc1[N+](=O)[O-],60.7%
10,C#Cc1ccc(NC(=O)C2(C)CCN2C(=O)Cc2ccc(-c3ccccc3)cc2)cc1 (stereo not given),94.4%
11,Cc1ccc(NC(=O)COc2ccccc2[N+](=O)[O-])nc1,60.5%
12,Cc1cc(C)cc(N2C(N)=NC(N)=NC2c2ccccc2F)c1 (stereo not given),51.1%
13,CCc1ccc(-n2nc3cc(C)c(N)cc3n2)cc1,64.4%
14,Cc1scc(C(=O)N/N=C/c2ccsc2)c1C,58.1%
15,CN1/C(=C/C(=O)c2cccs2)Sc2ccccc21,60%
16,CCCc1cc(=O)[nH]c(SCC(=O)Nc2cc(S(=O)(=O)N3CCCCC3)ccc2C)n1,3.67%
17,Brc1ccc(-c2nc(N/N=C/c3cccnc3)c3ccccc3n2)cc1,93.5%
18,N/C(=N\OC(=O)c1ccccc1Cl)c1cccnc1,67.2%
19,Cc1ccc(Nc2nc(N)c3ccccc3n2)cc1Cl,75.7%
20,CC1(C)N=C(N)N=C(N)N1c1ccccc1,83.4%

# Tested on: not listed separately
# Test: as above
# Settings: NB7 neuroblastoma + caspase-8, without TRAIL, NB7 Caspase-8, without TRAIL, mean of runs, at 10 µM
row,SMILES,activity
1,Cn1c(=N)n(CC(=O)c2ccc(F)cc2)c2ccccc21,67.5%
2,FC(F)(F)c1cccc(Sc2nc(-c3ccccc3)nnc2C(F)(F)F)c1,60.4%
3,Cc1cc(NC2CCCC2)n2ncc(-c3ccccc3)c2n1,69.1%
4,CCOC(=O)c1cc([N+](=O)[O-])cc([N+](=O)[O-])c1Sc1ncnc2nc[nH]c12,71.2%
5,COC(=O)c1cccc(NC(=O)c2cc3ccccc3o2)c1,58.6%
6,Cc1cc(NC(=O)c2ccc(C(C)(C)C)cc2)no1,79.9%
7,CCn1nc(C(=O)NCCc2ccc(S(N)(=O)=O)cc2)c2ccccc2c1=O,41.1%
8,O=C(Nc1ccc(NC(=O)C2CC2)cn1)c1ccccc1,57%
9,CC(C)(C)C(=O)N1CCc2cc(-c3csc(N)n3)ccc21,88.1%
10,O=C(Nc1ccc(O)cc1)c1ccc2c(c1)C(=O)N(Cc1ccccc1)C2=O,19.7%
11,O=C(N/N=C/c1ccccc1)c1ccc2c(c1)OCO2,56.1%
12,C(=N\Nc1nc2ccccc2[nH]1)/c1ccc2ncccc2c1,85.6%
13,CCOC(=O)/C(=C/c1ccc(OC(F)F)cc1)C1=Nn2c(nnc2-c2ccc(Cl)cc2)SC1,97.1%
14,COc1cc2c(cc1NC(=O)c1cccc([N+](=O)[O-])c1)oc1ccccc12,-9.4%
15,CC(/C=N/NC(=O)c1ccco1)=C\c1ccccc1,71.2%
16,C/C(Cn1nnc([N+](=O)[O-])n1)=N\NC(=O)c1ccc(O)cc1,48.3%
17,c1cc(-c2cc3cc(N4CCOCC4)ccc3o2)cs1,67.4%
18,CCC(=O)c1ccc(OCC(=O)OCC(=O)N2CCCc3ccccc32)cc1,-14.8%
19,COC(=O)c1ccc2c(c1)C(C)(C)C(/C=C/c1ccc(OC)c(OC)c1OC)=[N+]2C,68.9%
20,N/C(CCS(=O)(=O)c1ccc(Cl)cc1)=N\OC(=O)c1ccc(Cl)cc1,93.3%

row,SMILES,activity
1,Cc1ccc(-n2[nH]c(C)c(C=Nc3ccc4[nH]c(=O)[nH]c4c3)c2=O)cc1C,41.5%
2,NC1=NC[C@H](CC2CCCCC2)N1CCc1cc(C(F)(F)F)cc(C(F)(F)F)c1,80%
3,COc1ccc(Oc2c(Cl)cnn(-c3ccc(C)cc3)c2=O)cc1,89.9%
4,CC(=O)n1cc(N(C(=O)CCl)c2ccc(Cl)cc2)c2ccccc21,98.9%
5,Cc1ccc(NC(=O)CSc2nn(-c3ccccc3)c(=S)s2)cc1S(=O)(=O)N(C)C,17.6%
6,Cc1nc(-c2ccc(NC(=O)c3ccccc3)cc2)cs1,76.2%
7,Cc1ccc(-c2nnc(Nc3ccccc3)o2)cc1,54.5%
8,CCN(CC)CCn1c2c(c(SCC(=O)Nc3nc4ccc(C)cc4s3)nc1=O)CCC2,21.6%
9,Cc1ccc(-c2nc(-c3ccccn3)no2)cc1[N+](=O)[O-],55%
10,C#Cc1ccc(NC(=O)C2(C)CCN2C(=O)Cc2ccc(-c3ccccc3)cc2)cc1 (stereo not given),68.4%
11,Cc1ccc(NC(=O)COc2ccccc2[N+](=O)[O-])nc1,62.8%
12,Cc1cc(C)cc(N2C(N)=NC(N)=NC2c2ccccc2F)c1 (stereo not given),72.4%
13,CCc1ccc(-n2nc3cc(C)c(N)cc3n2)cc1,51.1%
14,Cc1scc(C(=O)N/N=C/c2ccsc2)c1C,63.5%
15,CN1/C(=C/C(=O)c2cccs2)Sc2ccccc21,47%
16,CCCc1cc(=O)[nH]c(SCC(=O)Nc2cc(S(=O)(=O)N3CCCCC3)ccc2C)n1,-4.17%
17,Brc1ccc(-c2nc(N/N=C/c3cccnc3)c3ccccc3n2)cc1,89.7%
18,N/C(=N\OC(=O)c1ccccc1Cl)c1cccnc1,70.6%
19,Cc1ccc(Nc2nc(N)c3ccccc3n2)cc1Cl,73.1%
20,CC1(C)N=C(N)N=C(N)N1c1ccccc1,87.2%
